# PubChem BioAssay AID1159580 (chemical genetic matrix, 2015)
# Screen size: about 5,500 compounds; about 2,000 (36%) were called active. Roughly 18% stayed inconclusive and do not appear here. The list shows a part of the results. Values without a mark were called inactive. Cut-off read from the data, not from the text of the source: active = normalized growth mostly below about 0.91 (no sharp cut-off); inconclusive = no clear call, values can overlap the other calls; inactive = mostly above about 0.92.
# Experiment: chemical genetic growth profiling, strain panel (AID 1159580);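 note: tested at 20 µM; growth read once vehicle control cultures reached saturation at 30 °C; 1 = growth at the plate median or of vehicle wells; lower values mean less growth of the strain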
# Details: growth OD
smiles,measurement,setting,value
COc1ccc(C(c2ccc(OC)cc2)C(Cl)(Cl)Cl)cc1,normalized growth,"S. cerevisiae deletion strains, locus YJR043C, strain POL32, hits give low values",0.987
same,normalized growth,"S. cerevisiae deletion strains, locus YJR075W, strain HOC1, hits give low values",1.01
same,normalized growth,"S. cerevisiae deletion strains, locus YKL009W, strain mrt4, hits give low values",0.949
same,normalized growth,"S. cerevisiae deletion strains, locus YKL068W, hits give low values",0.995
same,normalized growth,"S. cerevisiae deletion strains, locus YKL085W, strain MDH1 (second series), hits give low values",0.999
same,normalized growth,"S. cerevisiae deletion strains, locus YKL085W, strain MDH1, hits give low values",0.999
same,normalized growth,"S. cerevisiae deletion strains, locus YKL160W, strain elf1, hits give low values",1
same,normalized growth,"S. cerevisiae deletion strains, locus YKL190W, strain CNB1, hits give low values",1.01
same,normalized growth,"S. cerevisiae deletion strains, locus YKR001C, strain vps1, hits give low values",0.966
same,normalized growth,"S. cerevisiae deletion strains, locus YKR026C, strain gcn3, hits give low values",1.01
same,normalized growth,"S. cerevisiae deletion strains, locus YKR091W, strain srl3, hits give low values",1.02
same,normalized growth,"S. cerevisiae deletion strains, locus YLL001W, strain dnm1, hits give low values",1.01
same,normalized growth,"S. cerevisiae deletion strains, locus YLL026W, hits give low values",1.02
same,normalized growth,"S. cerevisiae deletion strains, locus YLL041C, strain sdh2, hits give low values",1.02
same,normalized growth,"S. cerevisiae deletion strains, locus YLR027C, strain aat2, hits give low values",1.02
same,normalized growth,"S. cerevisiae deletion strains, locus YLR039C, strain RIC1, hits give low values",1.01
same,normalized growth,"S. cerevisiae deletion strains, locus YLR058C, strain SHM2, hits give low values",0.994
same,normalized growth,"S. cerevisiae deletion strains, locus YLR102C, strain apc9, hits give low values",0.99
same,normalized growth,"S. cerevisiae deletion strains, locus YLR221C, strain rsa3, hits give low values",0.981
same,normalized growth,"S. cerevisiae deletion strains, locus YLR258W, strain gsy2, hits give low values",1.01
same,normalized growth,"S. cerevisiae deletion strains, locus YLR262C, strain YPT6 (second series), hits give low values",0.856 (active)
same,normalized growth,"S. cerevisiae deletion strains, locus YLR262C, strain YPT6, hits give low values",1.03
same,normalized growth,"S. cerevisiae deletion strains, locus YLR268W, strain sec22, hits give low values",0.997
same,normalized growth,"S. cerevisiae deletion strains, locus YLR320W, strain mms22, hits give low values",0.963
same,normalized growth,"S. cerevisiae deletion strains, locus YLR330W, strain CHS5, hits give low values",0.998
same,normalized growth,"S. cerevisiae deletion strains, locus YLR342W, strain FKS1 (second series), hits give low values",0.975
same,normalized growth,"S. cerevisiae deletion strains, locus YLR342W, strain FKS1, hits give low values",1.01
same,normalized growth,"S. cerevisiae deletion strains, locus YLR357W, strain rsc2, hits give low values",1.03
same,normalized growth,"S. cerevisiae deletion strains, locus YLR370C, strain arc18, hits give low values",1.01
same,normalized growth,"S. cerevisiae deletion strains, locus YLR371W, strain rom2, hits give low values",0.972
same,normalized growth,"S. cerevisiae deletion strains, locus YLR384C, strain iki3, hits give low values",0.996
same,normalized growth,"S. cerevisiae deletion strains, locus YLR418C, strain cdc73, hits give low values",0.993
same,normalized growth,"S. cerevisiae deletion strains, locus YML016C, strain PPZ1, hits give low values",0.993
same,normalized growth,"S. cerevisiae deletion strains, locus YML032C, strain rad52, hits give low values",0.975
same,normalized growth,"S. cerevisiae deletion strains, locus YML120C, strain ndi1, hits give low values",1.02
same,normalized growth,"S. cerevisiae deletion strains, locus YML124C, strain tub3, hits give low values",0.983
same,normalized growth,"S. cerevisiae deletion strains, locus YMR058W, strain fet3, hits give low values",1.01
same,normalized growth,"S. cerevisiae deletion strains, locus YMR078C, strain ctf18, hits give low values",0.988
same,normalized growth,"S. cerevisiae deletion strains, locus YMR125W, strain sto1, hits give low values",1
same,normalized growth,"S. cerevisiae deletion strains, locus YMR129W, hits give low values",1.01
same,normalized growth,"S. cerevisiae deletion strains, locus YMR205C, strain PFK2, hits give low values",0.985
same,normalized growth,"S. cerevisiae deletion strains, locus YMR223W, strain ubp8, hits give low values",0.966
same,normalized growth,"S. cerevisiae deletion strains, locus YMR231W, strain pep5, hits give low values",1
same,normalized growth,"S. cerevisiae deletion strains, locus YMR263W, strain SAP30, hits give low values",1.01
same,normalized growth,"S. cerevisiae deletion strains, locus YMR307W, strain GAS1, hits give low values",0.892
same,normalized growth,"S. cerevisiae deletion strains, locus YNL067W, strain RPL9B, hits give low values",0.999
same,normalized growth,"S. cerevisiae deletion strains, locus YNL071W, strain lat1, hits give low values",0.999
same,normalized growth,"S. cerevisiae deletion strains, locus YNL128W, strain TEP1, hits give low values",0.992
same,normalized growth,"S. cerevisiae deletion strains, locus YNL153C, strain GIM3, hits give low values",0.998
same,normalized growth,"S. cerevisiae deletion strains, locus YNL209W, strain ssb2, hits give low values",1
same,normalized growth,"S. cerevisiae deletion strains, locus YNL233W, strain BNI4, hits give low values",1
same,normalized growth,"S. cerevisiae deletion strains, locus YNL248C, strain rpa49, hits give low values",1.01
same,normalized growth,"S. cerevisiae deletion strains, locus YNL250W, strain rad50, hits give low values",0.992
same,normalized growth,"S. cerevisiae deletion strains, locus YNL271C, strain bni1, hits give low values",0.988
same,normalized growth,"S. cerevisiae deletion strains, locus YNL298W, strain CLA4, hits give low values",0.977
same,normalized growth,"S. cerevisiae deletion strains, locus YNL307C, strain MCK1, hits give low values",0.964
same,normalized growth,"S. cerevisiae deletion strains, locus YNL322C, strain KRE1 (second series), hits give low values",0.985
same,normalized growth,"S. cerevisiae deletion strains, locus YNL322C, strain KRE1, hits give low values",1.01
same,normalized growth,"S. cerevisiae deletion strains, locus YNR049C, strain mso1, hits give low values",1.01
same,normalized growth,"S. cerevisiae deletion strains, locus YNR052C, strain pop2, hits give low values",0.96
same,normalized growth,"S. cerevisiae deletion strains, locus YOL006C, strain TOP1, hits give low values",1.02
same,normalized growth,"S. cerevisiae deletion strains, locus YOL012C, strain htz1",0.957
same,normalized growth,"S. cerevisiae deletion strains, locus YOL147C, strain pex11, hits give low values",0.985
same,normalized growth,"S. cerevisiae deletion strains, locus YOR001W, strain rrp6, hits give low values",0.987
same,normalized growth,"S. cerevisiae deletion strains, locus YOR061W, strain CKA2, hits give low values",1.01
same,normalized growth,"S. cerevisiae deletion strains, locus YOR069W, strain VPS5, hits give low values",0.992
same,normalized growth,"S. cerevisiae deletion strains, locus YOR070C, strain gyp1, hits give low values",1.02
same,normalized growth,"S. cerevisiae deletion strains, locus YOR080W, strain dia2, hits give low values",1.01
same,normalized growth,"S. cerevisiae deletion strains, locus YOR083W, strain WHI5, hits give low values",1
same,normalized growth,"S. cerevisiae deletion strains, locus YOR106W, strain vam3, hits give low values",0.967
same,normalized growth,"S. cerevisiae deletion strains, locus YOR136W, strain idh2, hits give low values",0.972
same,normalized growth,"S. cerevisiae deletion strains, locus YOR144C, strain elg1, hits give low values",0.982
same,normalized growth,"S. cerevisiae deletion strains, locus YOR184W, strain ser1, hits give low values",0.962
same,normalized growth,"S. cerevisiae deletion strains, locus YOR265W, strain rbl2, hits give low values",1.01
same,normalized growth,"S. cerevisiae deletion strains, locus YOR270C, strain vph1, hits give low values",0.982
same,normalized growth,"S. cerevisiae deletion strains, locus YOR290C, strain snf2, hits give low values",0.984
same,normalized growth,"S. cerevisiae deletion strains, locus YOR316C, strain cot1, hits give low values",0.995
same,normalized growth,"S. cerevisiae deletion strains, locus YPL051W, strain arl3, hits give low values",0.978
same,normalized growth,"S. cerevisiae deletion strains, locus YPL055C, strain LGE1, hits give low values",0.996
same,normalized growth,"S. cerevisiae deletion strains, locus YPL078C, strain atp4, hits give low values",1.02
same,normalized growth,"S. cerevisiae deletion strains, locus YPL106C, strain sse1, hits give low values",1.06
same,normalized growth,"S. cerevisiae deletion strains, locus YPL240C, strain hsp82, hits give low values",1.01
same,normalized growth,"S. cerevisiae deletion strains, locus YPL241C, strain CIN2, hits give low values",1
same,normalized growth,"S. cerevisiae deletion strains, locus YPR119W, strain clb2, hits give low values",0.998
same,normalized growth,"S. cerevisiae deletion strains, locus YPR141C, strain kar3, hits give low values",0.994
same,normalized growth,"S. cerevisiae deletion strains, locus YPR163C, strain tif3, hits give low values",0.97
same,normalized growth,"S. cerevisiae deletion strains, locus YPR167C, strain met16, hits give low values",0.991
same,normalized growth,"S. cerevisiae deletion strains, strain wtn01, hits give low values",1
same,normalized growth,"S. cerevisiae strains, strain wild type, hits give low values",1
